Assay results published in PubChem BioAssay (NCI).
This is part of a sample that, as a whole, favours compounds with a hit. Of some 83,000 tested, about 20% had one in any assay.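 Activity criterion: percent growth below 10, measured after cells in 96-well plates were exposed to a single compound concentration for 48 hours.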 Unmarked numbers belong to inactive results. The source made the active and inactive calls.

system: HL-60(TB) leukemia; test: NCI-60 one-dose screen, 48 h (100 = growth as untreated, 0 = no growth, -100 = all killed); conditions: 10 µM unless noted

| Structure (SMILES) | growth |
| --- | --- |
| C=C(C)c1ccc(/C=N/NC(N)=S)cc1 | 147% |
| Cn1cnc2nc[nH]c2c1=S | 108% |
| Cc1cc(N=C2C=CC(=[N+](C)C)C=C2)c(N)cc1N | 122% |
| COc1cc(-c2cc3cnccc3c3nc(N)c4ccncc4c23)cc(OC)c1OC | 40.4% |
| O=C(CN1N=C(c2ccc(F)cc2)CCC1=O)Nc1nc2ccccc2s1 | 8.9% (active) |
| CC1CCCC(CC(N)=O)CC1 (stereo not given) | 90.5% |
| Oc1ccccc1-c1nnc(Cn2c(Cc3cccc4ccccc34)nc3ccccc32)o1 | 96% |
| COc1ccc(C(=O)NCCNc2nccc(-c3c(-c4ccc(F)cc4)nc4sccn34)n2)cc1 | 88.9% |
| Cc1ccn2c(-c3csc(Nc4cccc(O)c4)n3)c(C)nc2c1 | -19.4% (active) |
| CCn1cc(C(=O)O)c(=O)c2cc(F)c(N3CCN(S(=O)(=O)c4c(C)cc(C)cc4C)CC3)cc21 | 73% |
| COc1cc(C2=NN(C(C)=O)C(c3cc(OC)c(OC)c(OC)c3)C2)ccc1O (stereo not given) | -37.6% (active) |
| CSc1nc2c(c(=O)[nH]1)C(c1ccc(Cl)cc1)C1=C(N2)/C(=C/c2ccc(Cl)cc2)CNC1 (stereo not given) | 55.4% |
| C#CCCCCCCC[C@@H]1OC(=O)[C@H]([C@@H](C)CC)NC(=O)[C@@H]([C@@H](C)CC)NC(=O)CC(=O)[C@@H]1C | 107% |
| NC(N)=N/N=C/c1cccc(Br)c1 | 95.3% |
| C[C@@H](C[C@H](CC1CC1)c1ccccc1)c1ccc2ccccc2c1 | 107% |
